PubChem BioAssay AID504462 (Sanford-Burnham Center for Chemical Genomics, 2011)
Values joined by “and” are separate entries in the source; they are usually repeats but may differ in a detail not shown here. Equal values may be shown once. In all, about 340,000 compounds went through this assay and about 1,700 (0.5%) were called active. Cut-off read from the data, not from the text of the source: active = inhibition above about 40%; inactive = the rest. What follows is part of a selection rich in actives, with near analogues and random picks from the rest.

What follows are compounds tested against Cysteine protease ATG4B (Homo sapiens) (UniProt Q9Y4P1) (assay: blockers of ATG4B cysteine protease activity – biochemical, fluorescence, uHTS, primary screen (AID 504462)). Details: ATG4B cleavage of LC3-PLA2, NBD-HPC fluorescence, 1 h; at 8.33 µM; stronger effect = higher value.
Chain of Cysteine protease ATG4B (Homo sapiens) (Q9Y4P1 whole entry, looked up): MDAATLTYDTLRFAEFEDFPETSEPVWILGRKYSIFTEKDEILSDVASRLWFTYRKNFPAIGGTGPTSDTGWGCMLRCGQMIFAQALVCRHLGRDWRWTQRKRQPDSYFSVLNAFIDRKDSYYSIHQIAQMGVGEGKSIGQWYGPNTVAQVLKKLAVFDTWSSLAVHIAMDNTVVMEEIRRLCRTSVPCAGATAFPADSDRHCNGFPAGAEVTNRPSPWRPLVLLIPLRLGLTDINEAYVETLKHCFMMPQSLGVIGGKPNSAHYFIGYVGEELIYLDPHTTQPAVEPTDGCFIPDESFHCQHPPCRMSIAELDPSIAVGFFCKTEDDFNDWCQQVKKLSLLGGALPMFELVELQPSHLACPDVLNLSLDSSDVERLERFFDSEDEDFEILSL
For `CC(=O)c1cc(-c2ccccc2)n(CCC(=O)NC2CCCCCC2)c1C`, the inhibition was -4.01% (inactive). With `COc1cccc(CNc2nc(C(F)(F)F)nc3ccccc23)c1` the inhibition was 49% (active). In the case of `COc1ccc(OCCNC(=O)c2cc(C3CC3)nc3c2cnn3C(C)C)cc1`, the inhibition is reported as -0.45% (inactive). With `O=C1CN(C(=O)COc2c(Cl)cccc2Cl)c2ccccc2N1` the inhibition was -0.21% (inactive). `CN(C)C(=O)c1ccc(NC(=O)COC(=O)c2cc3c(s2)CCCCC3)cc1` was tested, and the inhibition was -5.46% (inactive). `CSC1=NCCN1C(=O)Cc1cccc2ccccc12` was tested, and the inhibition was -4.14% (inactive). With `COc1ccc(NC(=O)COc2ccc(C(=O)c3ccc(F)cc3)cc2)cc1S(N)(=O)=O` the inhibition was 97.7% (active). `Cc1nn(-c2ccccc2)c(C)c1/C=N/NC(=O)CSc1nc2ccccc2c(=O)n1-c1ccccc1` was tested, and the inhibition was 45.1% (active). `OC(CNCc1ccc(Cl)c(Cl)c1)c1ccccc1` (centres undefined) was tested, and the inhibition was 40% (inactive). With `CC(=O)C1(C)N(O)C(C)(C)C(c2cccs2)=[N+]1[O-]` (centres undefined) the inhibition was 6.58% (inactive). For `CCCc1ccc(C(=O)[C@@H]2[C@@H](C(C)=O)N3c4ccc(F)cc4C=C[C@@H]3[C@@]23C(=O)Nc2ccccc23)cc1`, the inhibition was 7.49% (inactive). In the case of `COc1cccc(NC(=O)C/C(C)=N/NC(=O)C2CCCCC2)c1`, the inhibition is reported as 1.29% (inactive). `CC(=O)NC1(c2cccc(F)c2)CCN(CC(=O)NC(C)C)CC1` was tested, and the inhibition was -3.58% (inactive). For `O=C(c1cccs1)N1CCN(Cc2ccc3c(c2)OCO3)CC1`, the inhibition was -7.13% (inactive). For `O=C(NCc1cccc(CNC(=O)Nc2cccc(O)c2)c1)Nc1cccc(O)c1`, the inhibition was 27.4% (inactive). `Cc1cc(C)n(-c2nnc(C)n2NC(=O)c2cccc(Cl)c2)n1` was tested, and the inhibition was -11.2% (inactive). For `COCCCNC(=S)NC(=O)c1ccc([N+](=O)[O-])cc1`, the inhibition was -7.22% (inactive). For `Cc1cc(NC(=O)CSc2nc(C(C)C)nc3sc4c(c23)CCC(C)C4)no1` (centres undefined), the inhibition was -8.31% (inactive). With `Cc1cccc(NC(=S)Nc2ccc(Cl)c(Cl)c2)c1` the inhibition was 41.4% (active). In the case of `CCC(C)(C)n1nnnc1C(c1cccs1)N1CCN(c2nc3ccccc3s2)CC1` (centres undefined), the inhibition is reported as 1.17% (inactive). With `O=C(Nc1cc(S(=O)(=O)Nc2ccc(Cl)cc2)ccc1O)c1ccc(F)cc1F` the inhibition was 13.4% (inactive). `CCN(CC)C(=O)c1sc2nc(-c3ccccc3)ccc2c1N` was tested, and the inhibition was -13.8% (inactive). For `CCc1ccccc1NC(=O)/C(=C/c1ccccc1)c1ccccc1`, the inhibition was 59.5% (active). `Cc1ccc(S(=O)(=O)N(Cc2cccc([N+](=O)[O-])c2)C(=O)N2CCN(C)CC2)cc1` was tested, and the inhibition was 3.55% (inactive). In the case of `COc1ccc(/C=C2\SC(=O)N(CCC(=O)NCCCn3ccnc3)C2=O)cc1`, the inhibition is reported as 3.21% (inactive). In the case of `S=C(Nc1ccccc1)Nc1ccc2ccccc2c1`, the inhibition is reported as -5.73% (inactive). `Cc1ccc(C(=O)C[n+]2cc(-c3ccccc3)n3c2CCCCC3)cc1` was tested, and the inhibition was 10.8% (inactive) and 3.23% (inactive). With `CCn1nnc(NC(=O)c2cc(Cl)c(OC)c(Cl)c2)n1` the inhibition was -1.88% (inactive). In the case of `CCCCCCCC1(C)NC(=O)N(CC(=O)Nc2cc(C)on2)C1=O` (centres undefined), the inhibition is reported as -10.1% (inactive). `O=S(=O)(Oc1ccccc1C(=S)N1CCOCC1)c1ccc(Cl)cc1` was tested, and the inhibition was 2.25% (inactive). `O=C(COC(=O)c1cccs1)NCc1cccs1` was tested, and the inhibition was -10.9% (inactive). `CCc1ccc(N(CC(=O)Nc2sc3c(c2C(=O)OC)CCCC3)S(C)(=O)=O)cc1` was tested, and the inhibition was -5.39% (inactive). With `CCOc1ccc(-n2c(SCC(=O)OC)nc3sc4c(c3c2=O)CCN(C)C4)cc1` the inhibition was 5.88% (inactive). With `CCCN(CCC)CCCNC(=O)CNC(=O)c1nn(-c2ccc(OC)cc2)c(=O)c2ccccc12` the inhibition was 7.71% (inactive). With `Clc1ccccc1CSc1nnc(-c2ccco2)c(-c2ccco2)n1` the inhibition was 54.2% (active). In the case of `Cc1cc(C)nc(SCc2ccccc2C#N)n1`, the inhibition is reported as 4.39% (inactive). For `COc1cc(/C=C/C(=O)O)cc(S(=O)(=O)Nc2ccccc2SC)c1OC`, the inhibition was -3.57% (inactive). With `O=C(c1ccc(OC2CCN(C(=O)c3cccnc3)CC2)cc1)N1CCCCCC1` the inhibition was 19.9% (inactive). With `Cc1ccccc1CSc1nnc(-c2ccccc2)c(=O)[nH]1` the inhibition was 11.3% (inactive). In the case of `CC(=O)c1c(C)[nH]c(C(=O)NCCCN2CCCC2)c1C`, the inhibition is reported as -3.1% (inactive). For `O=C1Nc2cc(Cl)c(Cl)cc2N(O)N1c1ccccc1Cl`, the inhibition was 0.16% (inactive). `Cc1cc(N(C)C)cc(C)[n+]1[O-]` was tested, and the inhibition was 1% (inactive). `CC1CCN(CC(=O)c2c[nH]c3ccccc23)CC1` was tested, and the inhibition was -5.44% (inactive). For `Cc1ncc(CC(=O)n2cc(C(=O)c3cc(Cl)ccc3O)cn2)s1`, the inhibition was 80% (active). For `O=S1(=O)CCC(NC(=S)SCc2ccccc2Br)C1` (centres undefined), the inhibition was -4.75% (inactive). For `COC(=O)N/N=C/c1cn(CCCOc2ccc(C)cc2)c2ccccc12`, the inhibition was 40.3% (active). With `FC(F)(F)c1cccc(N/N=C/c2ccccc2)c1` the inhibition was -3.29% (inactive). With `Cc1ccccc1OCc1nnc(SCC(=O)N2c3ccccc3Sc3ccc(Cl)cc32)o1` the inhibition was -8.7% (inactive). In the case of `O=C(NCCc1ccco1)c1ccc(OCc2cn3ccccc3n2)cc1`, the inhibition is reported as -8.13% (inactive). For `COC(=O)c1c(NC(=O)c2c(Cl)cnn2C)sc(C)c1C`, the inhibition was -7.14% (inactive). `O=C(CN1C(=O)C2C3C=CC(C3)C2C1=O)NCC1COc2ccccc2O1` (centres undefined) was tested, and the inhibition was 0.03% (inactive). `Cc1nc([N+](=O)[O-])nn1C12CC3CC(CC(Br)(C3)C1)C2` was tested, and the inhibition was 2.28% (inactive). In the case of `CCN(CC)S(=O)(=O)c1ccc(N(C)Cc2ccc(C(F)(F)F)cc2)nc1`, the inhibition is reported as -7.77% (inactive). For `CC(C)(C)c1ccc(OC2=CS(=O)(=O)c3ccccc32)cc1`, the inhibition was 46.1% (active). In the case of `Cc1ccc(N(CC(=O)Nc2cc(C)cc(C)c2)S(=O)(=O)c2cccc3nonc23)cc1`, the inhibition is reported as 12.5% (inactive). In the case of `CCCn1c(C)cc(-c2csc(NC(=O)CCc3nc4ccccc4c(=O)[nH]3)n2)c1C`, the inhibition is reported as -1.22% (inactive). With `CCOc1ccccc1Nc1ccc(C(=O)O)cc1[N+](=O)[O-]` the inhibition was -16.2% (inactive). With `Cn1c(SCC(=O)N/N=C/c2ccc(O)c(O)c2)nc2ccccc21` the inhibition was -12.3% (inactive). In the case of `COc1ccc(C)cc1N(C)C(=O)c1coc(=O)c2ccccc12`, the inhibition is reported as -10% (inactive). With `CCCCN(C1CCS(=O)(=O)C1)S(=O)(=O)c1ccc(C(C)C)cc1` (centres undefined) the inhibition was 6.86% (inactive). `Cc1cc(SCc2c(F)cccc2Cl)nc(=O)[nH]1` was tested, and the inhibition was -6.36% (inactive). `COC(=O)c1ccc(CNC(=O)Cn2cc(C)c(=O)[nH]c2=O)cc1` was tested, and the inhibition was -5.77% (inactive). `CN(C)S(=O)(=O)c1ccc(N/C=C(\[N+](=O)[O-])S(=O)(=O)c2ccccc2)cc1` was tested, and the inhibition was 0.88% (inactive). For `Cc1cccc(C)c1N1CCN(S(=O)(=O)N2CCOCC2)CC1`, the inhibition was 19.1% (inactive). In the case of `NC(=O)c1ccc(Nc2ccc3c(c2)CCC3)c([N+](=O)[O-])c1`, the inhibition is reported as 29.8% (inactive). In the case of `Fc1ccccc1CNC(=S)Nc1ccc(Cl)cc1`, the inhibition is reported as 23.2% (inactive). With `COc1ccc(NC(=O)C2CCC(CNc3c(N4CCCCC4)c(=O)c3=O)CC2)c(OC)c1` (centres undefined) the inhibition was 26.1% (inactive). In the case of `COc1ccc(C(=O)CC(=O)c2ccc(C)cc2)c(O)c1`, the inhibition is reported as 1.97% (inactive). For `CC1O[C@H](OC2C(COC3OC(CO)C(O)[C@H](O)C3O)OC(OC3CC[C@]4(C)C(CC[C@@]5(C)[C@@H]4C=C[C@]46OC[C@@]7(CCC(C)(C)C[C@H]74)C(O)C[C@@]56C)C3(C)C)C(O)C2O)C(O)C(O)C1O` (some centres undefined), the inhibition was -8.64% (inactive). For `CC1CCCC(NC(=O)c2cc(-c3ccncc3)nc3ccccc23)C1C` (centres undefined), the inhibition was -8.76% (inactive). In the case of `COc1ccc(-c2[nH]nc3c2C(c2ccncc2)C(C#N)=C(N)O3)cc1` (centres undefined), the inhibition is reported as -11% (inactive). In the case of `COC(=O)c1c(NC(=O)COC(=O)[C@@H](NS(=O)(=O)c2ccccc2)C(C)C)sc2c1CCC2`, the inhibition is reported as 71% (active). `COc1ccc(C(CNCC(=O)Nc2ccccc2F)N(C)C)cc1` (centres undefined) was tested, and the inhibition was 9.81% (inactive). `O=C(Nc1ccc(F)c(Cl)c1)C1CCN(S(=O)(=O)c2cccnc2)CC1` was tested, and the inhibition was -11.3% (inactive). `O=C1c2ccccc2C(=O)N1CCCCCCN1C(=O)c2ccccc2C1=O` was tested, and the inhibition was 2.67% (inactive). `O=C(C(=O)N1CCc2ccccc2C1)c1c[nH]c2ccccc12` was tested, and the inhibition was 67% (active). `Cc1ccccc1CCNC(=O)C1CCC(=O)N(Cc2ccc(Cl)cc2)C1` (centres undefined) was tested, and the inhibition was 0.05% (inactive). With `CC(C)CCn1c(=O)c2c(nc3n2CCCN3Cc2ccccc2)n(C)c1=O` the inhibition was 3.87% (inactive). For `Cc1c(Cl)cccc1NC(=O)CC1SC(=NCC2CCCO2)NC1=O` (centres undefined), the inhibition was 1.67% (inactive). `O=c1cc(C(F)(F)F)[nH]c(=O)n1C1CCCCC1` was tested, and the inhibition was -7.77% (inactive). For `Cc1c(Cl)cccc1NC(=O)Nc1ccc(C(=O)N2CCCC2)cc1`, the inhibition was 40.6% (active). With `O=C1Nc2cc(Cl)c(Cl)cc2N(O)N1c1cc(Cl)cc(Cl)c1` the inhibition was 42.3% (active). In the case of `COc1ccc(/C=C2/SC(=O)N(CCCCCC(=O)Nc3ccccc3C(=O)O)C2=S)cc1`, the inhibition is reported as 55.6% (active). `Cc1ccc(Sc2cc(C(=O)c3ccccc3C(=O)O)ccc2[N+](=O)[O-])cc1` was tested, and the inhibition was -10.7% (inactive). In the case of `COC(=O)CN(c1nc(C)c(Cl)c(OC)n1)S(=O)(=O)c1ccc(C)cc1`, the inhibition is reported as 11.3% (inactive). For `O=C(CCN1CCN(c2ccccc2)CC1)NNC(=S)Nc1ccccc1`, the inhibition was -1.44% (inactive). With `O=C(COc1ccc(Br)cc1F)NCC1(N2CCCCC2)CCCCC1` the inhibition was 1.03% (inactive). `CCC1OC(c2ccc([N+](=O)[O-])cc2)=Nc2ccccc21` (centres undefined) was tested, and the inhibition was -2.62% (inactive). With `CCCC1=Nc2cc(C(=O)NCc3ccco3)ccc2Sc2ccccc21` the inhibition was 40.2% (active).
